Results from PubChem BioAssay AID2685 (National Center for Advancing Translational Sciences (NCATS), 2010).
Among all 320,000 compounds or so, about 2,100 (0.66%) were called active. About 53% were inconclusive and are not listed. The call rests on the fitted dose curve; in most records, active means well fitted inhibition curve with a large enough effect in the signal ratio, with a control signal flat (not every such curve was filed as active); inconclusive means small, poorly fitted or top-dose-only effect, or effect the other way, or a change in a side signal; inactive means flat fitted curve, though single readings scatter; the % refers to the signal ratio. What follows is part of a selection rich in actives, with near analogues and random picks from the rest.

Assay: qHTS Assay for Lipid Storage Modulators in Drosophila S3 Cells;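 on cell number change: cells counted by Cell Tracker Red CMTPX staining in the red channel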; on lipid storage change, negative = inhibition: on the % scale 0 is the no-effect control and ±100 the full control effect
Conditions: BODIPY lipid droplet fluorescence, 18-24 h, cells fed with added oleic acid; cell number change: measured here: cell count max response; series mostly up to 46.1 µM; lipid storage change, negative = inhibition: at the top concentration
Outline: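 Drosophila S3 cells loaded with oleic acid (400 uM, as added) and compounds at several concentrations; lipid droplets imaged by 488-nm laser-scanning cytometry, 500–530 nm intensity and object ratio to cell channel. Percent activity normalized to 20 uM Triacsin C.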
Potency means the concentration at half of the fitted maximal effect.

SMILES	lipid storage change, negative = inhibition	cell number change [%]	Potency	outcome
CN(C)c1nc(NCc2ccccc2)nc(N/N=C/c2ccccc2F)n1			23.1 µM (active)	
O=C(NCc1ccccc1)c1onc(CSc2nc3ccccc3[nH]2)c1C(=O)NCc1ccccc1		-26.6	14.6 µM (active)	
COc1cc2c(cc1OC)CN(C(=O)Nc1ccccc1Cl)CC2	11.9% (inactive)	-24.6		
O=C(CSc1nnc(-c2ccccc2F)o1)N1CCCC1		22.6	23.1 µM (active)	
CCOc1ccc(S(=O)(=O)N2CCC(C(=O)NCc3ccncc3)CC2)cc1Cl	29.2% (inactive)	-18.4		
COc1ccc(N2CCCC2)c(NC(=O)c2ccc(Br)o2)c1		13.9		inactive
CC(=O)Nc1ccc(S(=O)(=O)N2CCCN(S(=O)(=O)c3ccc(NC(C)=O)cc3)CC2)cc1	10.4% (inactive)	-11.8		
O=C(CN1C(=O)NC2(CCc3ccccc32)C1=O)c1ccc(Br)cc1 (stereo unspecified)	-18.9% (inactive)	-20.3		
O=C(NCc1cccc(Cl)c1)C1CCC(=O)N(CCCN2CCCC2=O)C1 (stereo unspecified)		15.8	1.84 µM (active)	
CN(C)CCCNC(=O)C(=O)NCC1OCCN1S(=O)(=O)c1cccs1 (stereo unspecified)	-20.9% (inactive)	1.62		
Cc1ccc(C(=O)Nc2ccc(C(=O)OCc3cc(=O)n4ccsc4n3)cc2)cc1	6.49% (inactive)	10.6		
Cc1cnc(C(=O)NNC(=O)c2ccc(Br)cc2)cn1				inactive
N#C/C(=C\c1c(N2CCCCCC2)nc2ccccn2c1=O)C(=O)NC1CCS(=O)(=O)C1 (stereo unspecified)	20.6% (inactive)			
Cc1ccc(S(=O)(=O)NCCC(=O)NCCOc2ccccc2)cc1	-20.7% [at 0.0737 µM] (inactive)	2.02		
CCOc1ccccc1OCCCC(=O)Nc1nc2ccccc2[nH]1				inactive
Cc1cc(O)cc2c1C(c1ccc(F)cc1)CC1(CC(C)(C)NC(=S)N1)O2 (stereo unspecified)	15.9% (inactive)	11.1		
Cc1cc(OCC(=O)NNC(=S)NCC2CCCO2)cc(C)c1Cl (stereo unspecified)		-9.63		inactive
COc1ccccc1-c1nnc(C2CCN(S(=O)(=O)c3ccccc3[N+](=O)[O-])CC2)o1	-28.1% (inactive)			
Cc1ccc2nc(-c3ccccn3)cc(C(=O)NC3CCN(C)CC3)c2c1			25.9 µM (active)	
CS(=O)(=O)c1ccc(C(=O)NCc2ccc(F)cc2)cc1	1.05% (inactive)	23		
CCc1nnc(NC(=O)Cc2ccc(OC)c(OC)c2)s1	-9.59% (inactive)	9.15		
Cc1cc2c(cc1S(=O)(=O)N(C)c1ccccc1)n(C)c(=O)n2C	-21.6% (inactive)	9.55		
CCN1C(=O)[C@H]2[C@@H](c3ccc(-c4ccc(OC)cc4)cc3)N[C@@](CC(C)C)(C(=O)OC)[C@H]2C1=O		12.8		inactive
Cc1ccc(S(=O)(=O)Nc2nc3ccccc3nc2NCc2ccc3c(c2)OCO3)cc1C	1.16% (inactive)	-0.718		
CC(=O)Nc1ccc(SCC(=O)c2c(N)n(Cc3ccccc3)c(=O)n(C)c2=O)cc1	-2.16% (inactive)	14.5		

SMILES	lipid storage change, negative = inhibition	cell number change [%]	Potency	outcome
CS(=O)(=O)N(CC(=O)NCC1CCCO1)c1ccc(Cl)c(Cl)c1 (stereo unspecified)	-6.64% (inactive)	-7.69		
COC(=O)/C=C1\SC(=NC(=O)c2cccc(Cl)c2)NC1=O	-25.1% (inactive)	-23.4		
CC(C)(C)c1csc(Sc2ncccc2[N+](=O)[O-])n1	-5.1% (inactive)	-11.2		
COc1cc(/C=C/C(=O)c2ccc(NS(=O)(=O)c3ccc(C)cc3)cc2)cc(OC)c1O	-10.6% (inactive)	-14.2		
CC1CC(c2ccccc2)=Nc2ccccc2N1 (stereo unspecified)		13.7	0.82 µM (active)	
Cc1ccccc1OCC1CNC(=O)O1 (stereo unspecified)	1.82% (inactive)	6.67		
CN(C(=O)CSc1nc2sc3c(c2c(=O)n1C)CCC3)C1CCS(=O)(=O)C1 (stereo unspecified)	0.0094% (inactive)	-5.19		
COc1ccc(C(=O)N2CCN(S(=O)(=O)c3ccc(C)cc3)CC2)cc1S(=O)(=O)N1CCOCC1	-18.5% (inactive)	3.33		
CC(C)NC(=O)C(c1ccc(F)cc1)N(C(=O)CCC(=O)Nc1ccccn1)c1cccc(F)c1 (stereo unspecified)	24.5% (inactive)	7.14		
Cc1ccc(NS(=O)(=O)c2ccc(C(=O)OCC(=O)Nc3cc(C)on3)cc2)cc1		-18.1		inactive
COc1ccc2c(c1)[nH]c1c(=O)n(N)cnc12	8.27% (inactive)	6.47		
O=C(O)CCC(=O)Nc1nnc(C(F)(F)F)s1		-2.24	29.1 µM (active)	
CCc1ccccc1NC(=O)CSc1nnc(Cn2cnc3ccccc32)o1	-1.44% (inactive)	-13.9		
O=C(/C=C/c1cccc(Cl)c1)NCCc1ccccc1	8.05% (inactive)	4.34		
COc1ccc(OC)c(/C=C/C(=O)N2CCCc3ccccc32)c1				inactive
Nc1nc(-c2ccccc2)c(-c2ccccc2)o1	7.81% (inactive)	3.44		
Fc1ccc(NC(=S)N2CCCc3ccccc32)cc1	7.56% (inactive)	-5.16		
COc1cccc(/C(O)=C2/C(=O)C(=O)N(CCN(C)C)C2c2ccc(Br)cc2)c1 (stereo unspecified)		3.06	2.31 µM (active)	
Cc1cccc(NC(=O)c2sc(Cl)nc2C)c1C	17.3% (inactive)	27.7		
CCC(c1nnnn1Cc1ccco1)N1CCC(C(N)=O)CC1 (stereo unspecified)		-7.68	5.8 µM (active)	
O=C(CN1CCCC1)N1c2ccccc2C=Cc2ccccc21	8.55% (inactive)	-13.2		
OCCNc1nc(NCc2ccccc2)c2ccccc2n1	-19.2% (inactive)	-3.37		
CSc1c(CC(=O)NCCCO)n(Cc2ccccc2)c2ccccc12	-9.68% (inactive)	-1.72		
COc1ccc(NS(=O)(=O)c2ccc(NC(C)=O)cc2)c(OC)c1	5.93% (inactive)	0.633		
CC12CC(c3ccccc3O1)C(C(=O)N1CCOCC1)C(=O)N2 (stereo unspecified)	1.33% (inactive)	-1.42		

SMILES	lipid storage change, negative = inhibition	cell number change [%]	Potency	outcome
Fc1ccc(NC(=S)N2CCc3ccccc32)cc1		-10.9	16.4 µM (active)	
Cc1ccc(S(=O)(=O)N2CCN(C(=O)CNC(=O)c3sc4ccccc4c3Cl)CC2)cc1				inactive
COc1ccc(CCNC(=O)COC(=O)c2sc(C)nc2C)cc1	-22.8% (inactive)	13.9		
COc1ccc(C2/C(=C(/O)c3ccc(C)cc3)C(=O)C(=O)N2c2ccccn2)cc1OC (stereo unspecified)		-0.743		inactive
CCOC(=O)C1=C(C)N=c2s/c(=C\c3ccc(OCC(=O)O)cc3)c(=O)n2C1c1ccccc1 (stereo unspecified)	-20.2% (inactive)			
CCOCCCn1c(SCc2nc3ccccc3s2)nc2ccccc2c1=O		-21.8	3.66 µM (active)	
O=C(N/N=C/c1ccc(O)cc1)c1csc2c1CCCC2	-8.69% (inactive)			
CN1CCN(c2ccc(CNS(=O)(=O)Cc3ccc(Cl)cc3)cc2)CC1	-7.74% (inactive)	-12.5		
CN(C(=O)C1CCC(=O)N(Cc2ccccc2F)C1)C1CCOCC1 (stereo unspecified)	0.902% (inactive)	7.76		
COc1ccc(OC)c(-c2csc(NC(=O)C3CSC4(C)CCC(=O)N34)n2)c1 (stereo unspecified)	24.3% (inactive)			
COCc1ccc(C(=O)N(C)C2CCCN(Cc3ccccc3F)C2)o1 (stereo unspecified)	-23% (inactive)	-1.36		
CS(=O)(=O)c1ccc(C(=O)NCc2ccccc2F)cc1	4.1% (inactive)	16.1		
CCOc1ccc(C(C(=O)NC2CCCC2)N(CCCO)C(=O)c2ccc(-c3ccccc3)[nH]2)cc1 (stereo unspecified)		42.7		inactive
CCNC(=O)CSc1nc(-c2ccc(F)cc2)cs1	7.14% (inactive)	6.04		
CN1C(=S)SC(C)(C)C1(C)NO (stereo unspecified)		0.152	1.64 µM (active)	
CCOC(=O)C1=C(C)NC2=C(C(=O)c3ccccc32)C1c1cccc2ccccc12 (stereo unspecified)		-15.2	16.4 µM (active)	
CN(C)CCN(Cc1ccccc1)S(=O)(=O)c1ccc(-c2ccc(=O)[nH]n2)s1				inactive
Cc1noc(C)c1C(=O)OCC(=O)Nc1cccc(S(=O)(=O)N(C)C)c1	3.18% (inactive)	-1.55		
CC1Cc2ccccc2N1C(=O)c1cc2cccnc2n(C)c1=O (stereo unspecified)	4.14% (inactive)	1.02		
COc1ccc(CN2C(=O)c3cccnc3C2=O)cc1S(=O)(=O)N1CCCCC1		-13.9	1.64 µM (active)	
CCOCCCNc1nc(-c2ccccc2)nc2ccccc12		9.97	4.61 µM (active)	
COc1ccccc1OCCC(=O)Nc1cccc(S(=O)(=O)N2CCCCC2)c1	14.9% (inactive)	9.54		
CCS(=O)(=O)c1ncc(Cl)c(C(=O)Nc2ccc(S(=O)(=O)N3CCCC(C)C3)cc2)n1 (stereo unspecified)		-27.2	0.146 µM (active)	
O=C(/C(=C/c1ccccc1)c1ccccc1)N1CCCCC1	-0.342% (inactive)	-13.6		
Cc1cc(Nc2ccc(F)c(F)c2)nc(-c2ccccc2O)n1	-1.55% (inactive)	-20.3		

SMILES	lipid storage change, negative = inhibition	cell number change [%]	Potency	outcome
CCCCCOC(=O)CCN1C(=O)/C(=C2\SC(=S)N(CCC(=O)OCCCCC)C2=O)SC1=S	13.2% (inactive)	-3.31		
CCc1cc(C(=O)Nc2nc(-c3ccccn3)cs2)sc1C		3.52	5.17 µM (active)	
CC1CN(C(=O)Cn2c(=O)oc3ccccc32)CC(C)O1 (stereo unspecified)	17.6% (inactive)	13.4		
COc1ccc(N2CCN(C(c3ccc4ncccc4c3)c3nnnn3C(C)C)CC2)cc1 (stereo unspecified)	-0.518% (inactive)	3.49		
O=[N+]([O-])c1cccc(/C=N/NS(=O)(=O)c2ccccc2)c1	-12.4% (inactive)	-12.3		
CC12CC3(C)CC(C)(C1)CC(C(=O)NCC(=O)O)(C2)C3		-16.9	1.46 µM (active)	
CN(C(=O)c1ccc(Cl)c(S(=O)(=O)N2CCOCC2)c1)c1ccccc1C(=O)O		-5.89	0.82 µM (active)	
CN(C)c1ccc(C(=S)N2CCN(Cc3ccccc3)CC2)cc1	10.1% (inactive)	-4.36		
COc1ccc(NC(=O)C2C(c3ccccc3)C2(Cl)Cl)cc1 (stereo unspecified)	-5.18% (inactive)	19.2		
COc1cc(/C=C/c2noc(-c3ccccc3O)n2)ccc1OC(C)=O	-1.96% (inactive)	8.42		
Cn1c(N)c(C(=O)COC(=O)CNS(=O)(=O)c2cccc(Cl)c2)c(=O)n(C)c1=O	-4.82% (inactive)	-1.55		
CC(=O)c1ccc(N(CC(=O)NC2CCCCC2)C(=O)c2csnn2)cc1	-2.57% (inactive)	-0.427		
COc1ccccc1N(CCC#N)C(=O)CSc1nc(-c2ccccc2)cn1N	21.1% (inactive)	-6.12		
COCCOC(=O)c1c(NC(=O)CNc2ccc(C)c(F)c2)sc(C(N)=O)c1C	9.19% (inactive)	3.82		
O=C1OC(C(=O)Nc2nccs2)Cc2ccccc21 (stereo unspecified)				inactive
CCCN(CCC)S(=O)(=O)c1cc(CN2C(=O)c3cccnc3C2=O)ccc1OC		9.22		inactive
Cc1ccc(Cn2ncc(Cl)c(Cl)c2=O)cc1		1.44		inactive
CCC(=O)NC1(Cc2ccc(O)cc2)CCCCC1	-26.5% (inactive)	-37.5		
Cc1cccc2sc(NC(=O)C3CSC4(C)CCC(=O)N34)nc12 (stereo unspecified)	-1.42% (inactive)	14.2		
Cc1ccc(C(=O)N2CCC(Cc3ccccc3)CC2)cc1[N+](=O)[O-]	14.3% (inactive)	4.11		
CC(C)c1ccc(NC2CCCN(C(=O)c3ccccc3-c3ncc[nH]3)C2)cc1 (stereo unspecified)		-18.8		inactive
O=C1/C(=C/c2ccsc2)N2CCC1CC2	-0.371% (inactive)	-5.13		
